Screening results as filed in PubChem BioAssay.
A selection: hits, their analogues and other compounds. The true share with any hit is near 4.6%.
NR3A LBD binder – modulators (binders) of human NR3A ligand-binding domain; NR3A LBD differential scanning fluorimetry, Tm shift; 0% = protein alone, 100% = glycine-bound protein; Tm shift relative to glycine control, % at 25 µM; 340,000 compounds, 2.5% hits;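 active = melting temperature shift of at least 10% of the positive control shift, at one fixed dose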
proKLK7 act – activators of human kallikrein-7 zymogen. P49862. purified proKLK7, EDANS-DABCYL substrate fluorescence; 100% is mature enzyme control, 0% vehicle. activation, % at 7 µM. 370,000 compounds, 0.9% hits;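 active = activation above the mean of all tested compounds plus 3 SD, computed per campaign excluding outliers beyond control limits, cut at about 13% in these data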
ADAM10 inh – inhibitors of human ADAM10; AID 720582; recombinant ADAM10, EDANS/DABCYL FRET peptide cleavage, 3 h; 370,000 compounds, 0.62% hits; inhibition, % at 7 µM; O14672;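 active = inhibition above a per-campaign cutoff equal to the mean of compounds falling between control-based bounds plus 3 SD, cut at about 20% in these data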;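 also: 0% = DMSO wells while the 100% control is not disclosed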
Target sequence (O14672 214-748 limits assumed): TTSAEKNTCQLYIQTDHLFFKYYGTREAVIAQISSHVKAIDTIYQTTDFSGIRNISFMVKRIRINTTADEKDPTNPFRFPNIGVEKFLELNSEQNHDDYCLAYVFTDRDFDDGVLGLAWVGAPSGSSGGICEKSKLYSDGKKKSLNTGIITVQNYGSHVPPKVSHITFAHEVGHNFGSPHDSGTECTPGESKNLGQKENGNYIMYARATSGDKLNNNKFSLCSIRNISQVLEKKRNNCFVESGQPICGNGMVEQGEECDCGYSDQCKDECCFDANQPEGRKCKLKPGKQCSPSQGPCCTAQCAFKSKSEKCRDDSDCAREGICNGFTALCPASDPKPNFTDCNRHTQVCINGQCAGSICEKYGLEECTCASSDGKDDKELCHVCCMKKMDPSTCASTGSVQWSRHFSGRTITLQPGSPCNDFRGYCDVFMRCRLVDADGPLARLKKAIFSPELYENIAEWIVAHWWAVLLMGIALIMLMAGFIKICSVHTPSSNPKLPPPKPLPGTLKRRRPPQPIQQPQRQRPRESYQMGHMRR
FAS-TE inh – inhibitors of human fatty acid synthase thioesterase domain. P49327. recombinant FAS-TE, OMFH fluorogenic substrate, fluorescence endpoint. inhibition, % at 15 µM. 360,000 compounds, 0.67% hits;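 active = compounds whose normalised, plate-corrected inhibition of enzyme fluorescence in the single-dose primary screen is 50% or more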;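 also: 0% = DMSO with enzyme and 100% = substrate without enzyme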
ADAM17 inh – ADAM17 inhibition, QFRET primary screen | P78536 | 370,000 compounds, 0.83% hits | inhibition, % at 6.95 µM | AID 720648 | recombinant ADAM17, EDANS/DABCYL FRET peptide cleavage;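 active = inhibition above the mean of compounds lying between control limits plus 3 SD, set per campaign, cut at about 8.5% in these data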;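 also: 0% = DMSO-only wells as the low control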
ADAM10 ctr – inhibits human ADAM10 in ADAM17 exosite counter-screen. AID 743256. inhibition, % at 6.95 µM. shares compounds with ADAM17 inh. recombinant ADAM10, EDANS/DABCYL FRET peptide cleavage, 3 h. 2,900 compounds, 47% hits;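 active = mean inhibition over the triplicate runs exceeds the activity threshold set in the earlier primary screen, cut at about 20% in these data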;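 also: 0% = DMSO wells and 100% = marimastat wells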
ADAM17 confirm – human ADAM17 inhibition, confirmation. 2,900 compounds, 65% hits. inhibition, % at 6.95 µM. recombinant ADAM17, EDANS/DABCYL QFRET peptide cleavage. shares compounds with ADAM17 inh;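 active = mean inhibition across replicates above the hit cutoff set in the primary screen, cut at about 8.5% in these data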;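 also: 0% = DMSO wells and 100% = marimastat wells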
* = called active by the depositor; / = no result shown.

SMILES | NR3A LBD binder | proKLK7 act | ADAM10 inh | FAS-TE inh | ADAM17 inh | ADAM10 ctr | ADAM17 confirm
O=C(c1ccccc1F)c1cn(CC(=O)N2CCCC2)c2ccccc12 | 1 | 0 | 10 | 0 | 0 | / | /
O=[N+]([O-])c1oc2ccc3ccccc3c2c1CCO | 2 | 0 | -13 | 5 | -3 | / | /
CC(C(=O)c1cn(C)c2ccccc12)c1ccccc1 (stereo unspecified) | -45 | 0 | 15 | 10 | 11* | 2 | 4
CCCCn1nnnc1C(c1cccc2ccccc12)N1CCC2(CC1)C(=O)NCN2c1ccccc1 (stereo unspecified) | / | 0 | -8 | 22 | 0 | / | /
C=CC1C[N+]2(C)CCC1CC2C(O)c1ccnc2ccccc12 (stereo unspecified) | / | 0 | -12 | / | -4 | / | /
N=C(N)c1c(O)n(C2CCCCC2)c(=O)n(C2CCCCC2)c1=O | 18* | 0 | 17 | 23 | 9.6* | 52* | 24*
Cc1c2ccncc2c(C)c2c1[nH]c1ccccc12 | -11 | / | / | -40 | / | / | /
COc1cc(CCN)c(OC)cc1C | / | 0 | -9 | / | 0 | / | /
CC(C)C[C@@H]1COc2cccc(N3CCN(C)CC3)c2S(=O)(=O)N1 | / | 0 | -7 | -10 | -5 | / | /
O=c1[nH]c2ccccc2n1C1CCN(C(c2ccccc2)c2nnnn2-c2ccc3c(c2)OCCO3)CC1 (stereo unspecified) | / | 0 | 18 | 40 | 11* | 38* | 23*
O=C(c1ccccc1F)c1cn(CC(=O)N2CCOCC2)c2ccccc12 | -3 | 0 | -10 | -3 | 8.6* | 3 | 3
COC(=O)C1=C(c2ccc(F)cc2OCc2ccccc2)C[C@@H]2CC[C@H]1N2C(=O)NCc1ccc(C(F)(F)F)cc1 | -4 | 0 | 17 | 21 | 11* | 36* | 21*
Cc1cccc(OCC(=O)N2CCN(Cc3ccncc3)CC2)c1 | 2 | -1 | 5 | -10 | 11* | -8 | 0
Cc1[nH]c2ccccc2c1CCN | 1 | 0 | -10 | -6 | -4 | / | /
COC(=O)C1=C(c2ccc(OCc3ccccc3)cc2)C[C@@H]2CC[C@H]1N2C(=O)NCc1ccccc1OC | / | 0 | 17 | 20 | 9.7* | 28* | 14*
CCOC(=O)[C@@H]1[C@H]2COc3ccc(Br)cc3[C@H]2N2C(=O)N(c3cccc(C)c3)C(=O)[C@]12C | 2 | 0 | 23* | 33 | 9.3* | 30* | 19*
Cc1ccnc(-n2c(C)nc3ccccc3c2=O)c1 | 3 | -1 | 7 | -10 | -2 | / | /
Cc1ccc(NP(=O)(Nc2ccc(C)cc2)Oc2ccccc2)cc1 | 0 | 0 | 11 | 15 | 1 | / | /
COC(=O)C1=C(c2ccc(-c3ccccc3)c(F)c2)C[C@@H]2CC[C@H]1N2C(=O)NC1CC1 | -1 | 1 | 19 | -2 | 11* | 6 | 7
COC(=O)C1=C(c2ccc(Cl)c(C(F)(F)F)c2)C[C@@H]2CC[C@H]1N2C(=O)N1CCC(O)(c2ccc(Cl)cc2)CC1 | -4 | 0 | 19 | 17 | 9.5* | 16 | 8.8*
CC(NC(C)(C)C)C(=O)c1cccc(Cl)c1 (stereo unspecified) | 1 | 0 | -6 | -3 | -5 | / | /
